Holding throughout (settings): mRNA level, 48 h; actives raise or lower the signal
Read-out in assay [1]: growth arrest and DNA damage 45 (GADD45G), GADD45G (gene 10912)
The assay is described as follows: LTEA_HepaRG_GADD45G: Life Technologies and Expression Analysis (LTEA) Assay for growth arrest and DNA damage 45 (GADD45G) using HepaRG (AID 2283499). An outline of the steps: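 Differentiated human HepaRG cells, 48 h post-plating, exposed 48 h in serum-free induction medium to 8 half-log concentrations (top 100 uM, 0.5% DMSO) in duplicate. GADD45G mRNA measured by Fluidigm TaqMan qRT-PCR, normalized to ACTB, GAPDH, POLR2A; bidirectional fit versus DMSO.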

Read-out in assay [2]: Glutamate-cysteine ligase regulatory (GCLM), GCLM (gene 2730)
The assay is described as follows: LTEA_HepaRG_GCLM: Life Technologies and Expression Analysis (LTEA) Assay for Glutamate-cysteine ligase regulatory (GCLM) using HepaRG (AID 2283500). The method, boiled down:
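Cells were plated, cultured 48 h, switched to serum-free induction medium, then dosed in duplicate for 48 h at eight half-log concentrations up to 100 uM. RNA was then profiled by qRT-PCR; gain or loss versus DMSO was fitted.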

Read-out in assay [3]: Glutathione S-transferase M3 (GSTM3), GSTM3 (gene 2947)
The experiment in a line: LTEA_HepaRG_GSTM3: Life Technologies and Expression Analysis (LTEA) Assay for Glutathione S-transferase M3 (GSTM3) using HepaRG (AID 2283501). The method, boiled down:
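Differentiated human HepaRG cells were exposed in duplicate for 48 h in serum-free induction medium, 8 points from 100 uM top in half-log steps, 0.5% DMSO. GSTM3 mRNA was measured by TaqMan qRT-PCR, normalized to ACTB, GAPDH and POLR2A; bidirectional fit versus DMSO.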

Read-out in assay [4]: Heat shock 70 kDa protein 1 (HSPA1A), gene 3303
The experiment in a line: LTEA_HepaRG_HSPA1A: Life Technologies and Expression Analysis (LTEA) Assay for Heat shock 70 kDa protein 1 (HSPA1A) using HepaRG (AID 2283502). The method, boiled down: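 Readout is HSPA1A transcript level by microfluidic qRT-PCR, normalized to three housekeeping genes and analysed for gain or loss of signal relative to 0.5% DMSO. Human HepaRG cultures received test chemicals for 48 h at up to 100 uM.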

Read-out in assay [5]: Hypoxia-inducible factor 1-alpha (Homo sapiens) (UniProt Q16665)
The assay is described as follows: LTEA_HepaRG_HIF1A: Life Technologies and Expression Analysis (LTEA) Assay for Hypoxia-inducible factor 1 (HIF1A) Trancription factor using HepaRG (AID 2283503). The method, boiled down: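 Differentiated HepaRG cells in serum-free induction medium exposed 48 h, in duplicate, to 8-point half-log series from 100 uM in 0.5% DMSO. HIF1A mRNA measured by TaqMan qRT-PCR, normalized to ACTB/GAPDH/POLR2A, fitted bidirectionally versus DMSO.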

Read-out in the next assay: HGF (gene 3082)
The assay is described as follows: LTEA_HepaRG_HGF: Life Technologies and Expression Analysis (LTEA) Assay for Hepatocyte Growth Facto (HGF) using HepaRG (AID 2283505). The method, boiled down:
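Differentiated HepaRG cells in serum-free induction medium exposed 48 h in duplicate, 8 half-log concentrations from 100 uM in 0.5% DMSO. HGF mRNA by qRT-PCR, normalised to ACTB, GAPDH, POLR2A; bidirectional fitting.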

Read-out in assay [6]: Insulin Like Growth Factor 1 (IGF1), IGF1 (gene 3479)
The assay is described as follows: LTEA_HepaRG_IGF1: Life Technologies and Expression Analysis (LTEA) Assay for Insulin Like Growth Factor 1 (IGF1) using HepaRG (AID 2283506). An outline of the steps:
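HepaRG, plated 48 h, then switched to serum-free induction media; test chemical 8-pt half-log from 100 uM (0.5% DMSO), duplicate, 48 h. Lysis in RLT, TaqMan qRT-PCR, norm. ACTB/GAPDH/POLR2A. Bidirectional fit vs DMSO.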

Read-out in assay [7]: Intercellular Adhesion Molecule 1 (ICAM1), ICAM1 (gene 3383)
The experiment in a line: LTEA_HepaRG_ICAM1: Life Technologies and Expression Analysis (LTEA) Assay for Intercellular Adhesion Molecule 1 (ICAM1) using HepaRG (AID 2283507). The method, boiled down:
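Differentiated human HepaRG cells in serum-free induction medium exposed 48 h in duplicate to 8 half-log concentrations (top 100 uM, 0.5% DMSO). ICAM1 mRNA quantified by TaqMan qRT-PCR, normalized to ACTB, GAPDH and POLR2A; bidirectional fitting versus DMSO.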

Read-out in assay [8]: Insulin-like growth factor-binding protein 1 (IGFBP1), IGFBP1 (gene 3484)
The experiment in a line: LTEA_HepaRG_IGFBP1: Life Technologies and Expression Analysis (LTEA) Assay for Insulin-like growth factor-binding protein 1 (IGFBP1) using HepaRG (AID 2283508). The method, boiled down: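 HepaRG cells, plated 48 h then switched to serum-free induction medium, exposed in duplicate for 48 h to 8-point half-log series from 100 uM in 0.5% DMSO. mRNA measured by qRT-PCR, normalized to ACTB/GAPDH/POLR2A; bidirectional fit versus DMSO.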

Read-out in assay [9]: 3-Hydroxy-3-Methylglutaryl-CoA Synthase 2 (HMGCS2), HMGCS2 (gene 3158)
The experiment in a line: LTEA_HepaRG_HMGCS2: Life Technologies and Expression Analysis (LTEA) Assay for 3-Hydroxy-3-Methylglutaryl-CoA Synthase 2 (HMGCS2) using HepaRG (AID 2283504). The method, boiled down:
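Human HepaRG cells in serum-free induction medium were exposed in duplicate for 48 h to 8-point half-log series from 100 uM top in 0.5% DMSO. HMGCS2 mRNA measured by TaqMan qRT-PCR, normalised to ACTB, GAPDH, POLR2A; bidirectional fit versus DMSO.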

The source made the active and inactive calls. The calls were made as follows: active = hit-call score of the fitted dose curve at least 0.9, where 1 is the maximum; inactive = score below 0.9.

Sequence of Hypoxia-inducible factor 1-alpha (Homo sapiens) (Q16665 whole entry, looked up): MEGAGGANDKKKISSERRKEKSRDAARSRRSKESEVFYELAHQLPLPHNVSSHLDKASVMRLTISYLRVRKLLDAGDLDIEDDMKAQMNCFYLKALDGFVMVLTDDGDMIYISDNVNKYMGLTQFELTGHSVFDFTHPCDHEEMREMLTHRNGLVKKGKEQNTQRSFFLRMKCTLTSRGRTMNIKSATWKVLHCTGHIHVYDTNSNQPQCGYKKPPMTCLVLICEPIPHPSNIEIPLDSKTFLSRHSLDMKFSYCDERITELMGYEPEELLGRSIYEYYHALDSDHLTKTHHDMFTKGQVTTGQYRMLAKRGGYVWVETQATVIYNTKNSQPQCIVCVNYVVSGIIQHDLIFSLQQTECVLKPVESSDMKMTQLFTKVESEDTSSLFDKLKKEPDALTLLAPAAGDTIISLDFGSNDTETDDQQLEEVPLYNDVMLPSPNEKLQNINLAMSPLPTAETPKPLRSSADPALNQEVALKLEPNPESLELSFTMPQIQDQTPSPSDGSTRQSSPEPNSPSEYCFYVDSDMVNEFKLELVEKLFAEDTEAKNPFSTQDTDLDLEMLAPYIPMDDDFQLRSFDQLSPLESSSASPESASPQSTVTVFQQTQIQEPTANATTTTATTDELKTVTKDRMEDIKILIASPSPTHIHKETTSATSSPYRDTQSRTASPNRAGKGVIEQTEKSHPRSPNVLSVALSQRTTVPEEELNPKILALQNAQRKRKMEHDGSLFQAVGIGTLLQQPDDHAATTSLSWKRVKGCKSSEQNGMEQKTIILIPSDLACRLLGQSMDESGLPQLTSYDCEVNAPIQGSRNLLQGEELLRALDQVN

`OCCC(F)(F)C(F)(F)C(F)(F)C(F)(F)C(F)(F)C(F)(F)F`: the result (in assay [1]; in assay [2]; in assay [3]; in [4]; in assay [5]; with HGF (gene 3082)) was inactive. In addition, the compound was classed as inactive in assay [6], in assay [7] and in [8].
With `CN(C)C=O`, the outcome (in [1]; in [2]; in assay [4]; in assay [5]; in assay [9]; with HGF (gene 3082)) was inactive. For the same compound, the compound was called inactive in [6] and in assay [7].
As to `C[C@@H]1C[C@H]2[C@@H]3CCC4=CC(=O)C=C[C@]4(C)[C@@]3(F)[C@@H](O)C[C@]2(C)[C@@]1(O)C(=O)COP(=O)(O)O`, the outcome (in [1]; in assay [2]; in assay [4]; in assay [5]; in [9]; with HGF (gene 3082)) was inactive. The compound was classed as inactive in assay [6], in assay [7] and in assay [8].
Consider `O=[N+]([O-])c1ccc(O)cc1`, for which the outcome (in assay [1]; in [2]; in assay [4]; in [5]; in [9]; with HGF (gene 3082)) was inactive. Besides, the result in assay [6] and in assay [7] was inactive.
With `N#C[C@@H]1CC(F)(F)CN1C(=O)CNC1CC2CCC(C1)N2c1ncccn1` (some centres not stated), the compound was classed as inactive (in assay [1]; in assay [2]; in assay [3]; in assay [4]; in [5]; with HGF (gene 3082)). Besides, the outcome in [6] and in assay [7] was inactive.
As to `CC[C@H](C)[C@@H](C(=O)O)n1sc2ccccc2c1=O`, the compound was called inactive (in assay [1]; in assay [2]; in assay [3]; in [4]; in the assay with HGF (gene 3082); in assay [6]). Also, the result in [7] was inactive. In assay [5], the AC50 was 0.372 µM (active).
For the compound `O=C(O)c1ccccc1C(c1ccc(O)cc1)c1ccc(O)cc1`, the compound was classed as inactive (in [1]; in [2]; in assay [3]; in assay [4]; in assay [5]; with HGF (gene 3082)). In addition, the call in assay [6] and in [7] was inactive.
On to `O=c1c(-c2ccc(O)cc2)coc2cc(O)ccc12`, for which the compound was called inactive (in assay [1]; in assay [2]; in assay [3]; in [4]; in the assay with HGF (gene 3082); in [6]). The compound was called inactive in assay [7].
In the case of `Cc1oc(-c2ccccc2)nc1CCOc1ccc(C[C@H](Nc2ccccc2C(=O)c2ccccc2)C(=O)O)cc1`, the AC50 is 0.0219 µM (active) in assay [1]; 27.9 µM (active) in assay [3]; 16.2 µM (active) in [4]; 30.8 µM (active) in assay [5]; 22.8 µM (active) in assay [9]; 15.8 µM (active) in the assay with HGF (gene 3082). The values for the AC50 in assay [6] and in assay [7] were 12.4 µM (active) and 26.8 µM (active), respectively. In [2], the compound was called inactive.
Regarding `C#C[C@]1(O)CC[C@H]2[C@@H]3CCC4=CC(=O)CC[C@@H]4[C@H]3CC[C@@]21C`, the compound was classed as inactive in assay [1], in assay [2], in assay [3], in [4], in assay [6] and in assay [7]. In addition, the compound was called inactive in [8].
In the case of `COC(=O)CCCCC(=O)OC`, the result (in assay [1]; in [2]; in assay [3]; in assay [4]; in assay [5]; with HGF (gene 3082)) was inactive. Besides, the call in assay [6], in [7] and in assay [8] was inactive.
`CCN(CC)CCNc1ccc(CNC=O)c2sc3ccc(OC)cc3c(=O)c12`: the AC50 in assay [1] is 50 µM (active); in assay [4], 9.92 µM (active); in assay [5], 75.5 µM (active); in [6] it was 85.6 µM (active); in assay [7], 62.6 µM (active); in assay [8], 94.1 µM (active). Besides, the call (in assay [2]; in assay [3]; with HGF (gene 3082)) was inactive.
For `OCCC(F)(F)C(F)(F)C(F)(F)C(F)(F)C(F)(F)C(F)(F)C(F)(F)C(F)(F)F`, the outcome in assay [1], in [2], in assay [3], in assay [4], in [5] and in assay [9] was inactive. Also, the compound was classed as inactive (with HGF (gene 3082); in assay [6]; in assay [7]).
In the case of `OC1CCCCC1`, the compound was classed as inactive (in [1]; in assay [2]; in assay [4]; in assay [5]; in assay [9]; in the assay with HGF (gene 3082)). The compound was called inactive in [6] and in [7].
For the compound `NC(=O)N(O)[C@@H]1C=C[C@H](Oc2cccc(Oc3ccc(F)cc3)c2)C1`, the result (in [1]; in assay [3]; in the assay with HGF (gene 3082)) was inactive. The AC50 in assay [2] is 50 µM (active); in assay [4] it was 82.6 µM (active); in assay [5], 78.7 µM (active); in assay [6], 37.9 µM (active); in assay [7], 37.3 µM (active); in assay [8], 71.8 µM (active).
For the compound `CC(O)CO` (configuration not stated), the compound was called inactive (in assay [1]; in [2]; in assay [3]; in assay [4]; in [5]; with HGF (gene 3082)). The result in assay [6] and in assay [7] was inactive.
With `CCCCCCCCOC(=O)CCCCCCCCC(=O)OCCCCCCCC`, the call (in assay [1]; in assay [2]; in [3]; in assay [4]; in [5]; with HGF (gene 3082)) was inactive. Also, the compound was called inactive in [6] and in assay [7].
Turning to `CC#C[C@]1(O)CC[C@H]2[C@@H]3CCC4=CC(=O)CCC4=C3[C@@H](c3ccc(N(C)C)cc3)C[C@@]21C`, the AC50 in [1] is 40.8 µM (active); in assay [2], 31.6 µM (active); in [5], 85.5 µM (active); in assay [9] it was 75.9 µM (active); in the assay with HGF (gene 3082), 85.2 µM (active); in [6] it was 68.4 µM (active). In addition, the AC50 in [7] is 26 µM (active). For the same compound, in [4], the compound was classed as inactive.
Turning to `c1ccc2cc3c(ccc4ccccc43)cc2c1`, the half-maximal activity concentration (AC50) in assay [1] was 15.5 µM (active); in [2] it was 38.8 µM (active); in assay [6] it was 20.1 µM (active); in assay [8] it was 8.36 µM (active). Moreover, the compound was called inactive (in [3]; in [4]; in assay [5]; in the assay with HGF (gene 3082); in assay [7]).
`C=C(C)C(=O)OCCC(F)(F)C(F)(F)C(F)(F)C(F)(F)C(F)(F)C(F)(F)F`: the outcome in assay [1], in [2], in assay [3], in assay [4], in [5] and in assay [9] was inactive. In addition, the outcome (in the assay with HGF (gene 3082); in assay [6]; in assay [7]; in assay [8]) was inactive.
Take `CCC(=C(c1ccc(O)cc1)c1ccc(OCCN(C)C)cc1)c1ccccc1`: the AC50 in [1] was 93 µM (active); in [4], 69.4 µM (active); in assay [5], 83.8 µM (active); in assay [9], 91.7 µM (active); in assay [6], 93.4 µM (active); in [7], 67.9 µM (active). Further, the AC50 in [8] was 76.5 µM (active). Moreover, the compound was called inactive (in assay [2]; in assay [3]; with HGF (gene 3082)).
As for `ClC1=C(Cl)C(Cl)(Cl)C(Cl)=C1Cl`, the compound was classed as inactive in assay [1], in [2], in [3], in assay [4], in [5] and in assay [9]. In addition, the compound was called inactive (in the assay with HGF (gene 3082); in [6]; in assay [7]).

Source of the values: PubChem BioAssay (EPA / NIEHS).
